Compounds without any hit were thinned out: in the full panel of roughly 79,000, 15% have a hit. A number with no mark means an inactive call. Activity calls are given as the source filed them. Cut-off read from the data, not from the text of the source: active = growth inhibition above about 70%; inactive = the rest.
Tests used:
[1] = NCI Yeast Anticancer Drug Screen. Data for the rad50 strain (AID 155);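 note: 0% = growth of vehicle-only cultures of the same strain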; conditions: S. cerevisiae rad50 strain growth inhibition, hits give high values
Summary of the method: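 Cells are treated with compound, grown, and their growth is then scored against vehicle-only cultures of the same repair-deficient yeast strain.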

[2] = NCI Yeast Anticancer Drug Screen. Data for the mec2-1 strain (AID 157); conditions: S. cerevisiae mec2-1 strain, hits give high values
Summary of the method: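 Compounds were applied to mec2-1 yeast cells. Their growth was then compared with that of vehicle-treated cultures to give growth inhibition.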

[3] = NCI Yeast Anticancer Drug Screen. Data for the sgs1 mgt1 strain (AID 161);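 note: 0% = growth of cultures given vehicle only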; conditions: S. cerevisiae sgs1 mgt1 strain, hits give high values
Summary of the method: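 Growth of a repair-deficient yeast mutant was monitored after compound treatment and expressed as inhibition relative to vehicle-treated cultures.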

[4] = NCI Yeast Anticancer Drug Screen. Data for the cln2 rad14 strain (AID 165);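 note: 0% = growth equal to vehicle treated cultures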; conditions: S. cerevisiae cln2 rad14 strain, hits give high values
Summary of the method: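 Strain: cln2 rad14 yeast, altered in cell cycle control and DNA damage repair. Read-out: growth inhibition vs vehicle.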

[5] = NCI Yeast Anticancer Drug Screen. Data for the bub3 strain (AID 167); conditions: S. cerevisiae bub3 mutant strain, hits give high values
Summary of the method: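 Part of a panel of yeast mutants defective in DNA damage repair or cell cycle regulation. Each strain is grown with compound, and inhibition is calculated relative to solvent-treated cultures.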

[6] = NCI Yeast Anticancer Drug Screen. Data for the mlh1 rad18 strain (AID 175); conditions: S. cerevisiae mlh1 rad18 strain growth inhibition, hits give high values
Summary of the method: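 A repair-deficient yeast strain is exposed to test compound, and growth is scored relative to vehicle-treated controls.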

[7] = at 5.0 µM (retest, dose inferred, filed as 0.5)
[8] = at 50.0 µM (retest, dose inferred, filed as 5.0)

Structure (SMILES) | growth inhibition [1, 7] | growth inhibition [1, 8] | growth inhibition ([1]; at 50.0 µM) | growth inhibition [2, 7] | growth inhibition [2, 8] | growth inhibition ([2]; at 50.0 µM) | growth inhibition [3, 7] | growth inhibition [3, 8] | growth inhibition ([3]; at 50.0 µM) | growth inhibition [4, 7] | growth inhibition [4, 8] | growth inhibition ([4]; at 50.0 µM) | growth inhibition [5, 7] | growth inhibition [5, 8] | growth inhibition ([5]; at 50.0 µM) | growth inhibition [6, 7] | growth inhibition [6, 8] | growth inhibition ([6]; at 50.0 µM)
[N-]=[N+]=NC1(N=[N+]=[N-])C(=O)NN=C(c2ccccc2)C1=O (stereo unspecified) | -12% | 87% (active) | 84% (active) | 15% | 91% (active) | 91.2% (active) | 4% | 83% (active) | 88% (active) | 23% | 87% (active) | 86.8% (active) | -3% | 97% (active) | 89.7% (active) | 31% | 97% (active) | 79.7% (active)
C[CH2][Pb]([CH2]C)([CH2]C)[O]C(C)=O | 33% | 48% | 84.8% (active) | 43% | 40% | 76% (active) | 11% | 98% (active) | 86.8% (active) | 29% | 96% (active) | 52.7% | 26% | 97% (active) | 82.4% (active) | 35% | 59% | 77.1% (active)
S=P(Nc1ccc(Cl)cc1)(Nc1ccc(Cl)cc1)c1ccccc1 | 45% | 90% (active) | 97.8% (active) | 20% | 33% | 99.2% (active) | 18% | 65% | 97.1% (active) | 37% | 89% (active) | 95.6% (active) | 38% | 86% (active) | 99.1% (active) | 53% | 95% (active) | 99% (active)
c1ccc(N=c2snc(-c3ccccc3)s2)cc1 | 2% | 2% | 91.1% (active) | -3% | -2% | 46.8% | 4% | 3% | 73.5% (active) | 3% | -2% | 6.4% | -4% | 2% | 82.5% (active) | 5% | 6% | 80.2% (active)
CC1(C)N=C(N)N=C(N)N1c1ccc(OCC(=O)Nc2cccc(S(=O)(=O)F)c2)c(Cl)c1 | 4% | 38% | 70.5% (active) | -20% | 97% (active) | 95.6% (active) | -3% | 63% | 64.1% | -2% | -5% | -25.9% | -6% | 32% | -1.45% | 12% | 65% | 45%
C#CCN1C(=O)N(CC#C)C(=O)C(CC#C)(C(CC=C)c2ccccc2)C1=O (stereo unspecified) | 1% | 96% (active) | 57.3% | 2% | 97% (active) | 26.6% | -1% | 97% (active) | 66.5% | 16% | 95% (active) | 58.5% | 9% | 98% (active) | 59% | -23% | 97% (active) | 53.4%
CO/C1=C\C(C)=C\C(C)C(O)C(C)C/C(C)=C/C=C/C(OC)C(C(C)C(O)C(C)C2(O)CC(O)C(C)C(C(C)C)O2)OC1=O (stereo unspecified) | 1% | 84% (active) | 85.2% (active) | -11% | 59% | 77.3% (active) | 8% | 85% (active) | 84.5% (active) | 9% | 78% (active) | 74.1% (active) | 5% | 88% (active) | 86.2% (active) | 0% | 88% (active) | 81.2% (active)
CCC[CH2][Sn]1([CH2]CCC)[O]C(=O)CN=Cc2ccccc2[O]1 | 88% (active) | 88% (active) | 88.5% (active) | 92% (active) | 92% (active) | 92% (active) | 85% (active) | 85% (active) | 90% (active) | 91% (active) | 91% (active) | 90.8% (active) | 90% (active) | 90% (active) | 89.9% (active) | 90% (active) | 90% (active) | 89.5% (active)
O=C(O)c1cc(Cc2ccc(O)c(C(=O)O)c2)ccc1O (tested in a mixture with another compound) | 92% (active) | 32% | 42.6% | 76% (active) | 4% | 26.7% | 40% | 48% | 85% (active) | 31% | 41% | 14.1% | 33% | 36% | 72.7% (active) | 87% (active) | 36% | 74.4% (active)
Clc1ccc2c(c1)C(c1ccccc1Cl)=NCC(SCCN1CCOCC1)=N2 | 56% | 94% (active) | 96.8% (active) | 29% | 92% (active) | 93.6% (active) | 63% | 98% (active) | 89.7% (active) | 45% | 81% (active) | 82% (active) | 48% | 93% (active) | 95.6% (active) | 52% | 95% (active) | 91.5% (active)
[Au+].[Au+].[Au+].[c-]1nccn1Cc1ccccc1.[c-]1nccn1Cc1ccccc1.[c-]1nccn1Cc1ccccc1 | 13% | 97% (active) | 76.6% (active) | 11% | 98% (active) | 88.2% (active) | 29% | 97% (active) | 88.9% (active) | 12% | 97% (active) | 88.8% (active) | 18% | 98% (active) | 84.3% (active) | 57% | 96% (active) | 90.9% (active)
[O-][n+]1onc2c1-c1nonc1CC2 | 21% | 9% | -33.5% | -16% | -6% | 5.65% | 4% | 22% | -10.3% | 8% | 21% | 16% | 6% | 19% | -3.95% | -2% | 11% | 1.15%
CCCCOOC(=O)c1ccccc1C(=O)OOCCCC | 47% | 99% (active) | 99.3% (active) | 33% | 100% (active) | 99.5% (active) | 41% | 100% (active) | 99% (active) | 51% | 99% (active) | 98.7% (active) | 30% | 100% (active) | 99.5% (active) | 70% (active) | 99% (active) | 98.8% (active)
CCOC(=O)CNC(=O)C1C2c3ccccc3C(c3ccccc32)C1C(=O)O (stereo unspecified) | 3% | 38% | 90.3% (active) | 3% | 40% | 95.4% (active) | 0% | 39% | 96% (active) | 1% | 25% | 95.9% (active) | 1% | 45% | 94% (active) | -1% | 32% | 98.5% (active)
O=C(c1ccccc1)c1cc(CN(CCCl)CCCl)c(O)cc1O | 0% | 32% | 54.3% | -17% | 43% | 17.9% | 7% | 75% (active) | 43% | -2% | -1% | 13.2% | -6% | -4% | 29.3% | 11% | 86% (active) | 80.3% (active)
O=[n+]1c2ccccc2n([O-])c2ccccc21.[Cl][Cu][Cl] | 90% (active) | 98% (active) | 99.1% (active) | 20% | 99% (active) | 99% (active) | 36% | 98% (active) | 99.2% (active) | 7% | 97% (active) | 97.6% (active) | -3% | 98% (active) | 97.7% (active) | 57% | 98% (active) | 99% (active)
Cc1cc(N(CCCl)CCCl)ccc1C1N(Cc2ccc(Cl)cc2Cl)CCCN1Cc1ccc(Cl)cc1Cl | 42% | 85% (active) | 40.5% | -4% | 65% | 18.2% | 25% | 91% (active) | 57.5% | 14% | 60% | 14.4% | 22% | 92% (active) | 16.1% | 18% | 96% (active) | 52.2%

— PubChem BioAssay (NCI)
